Measured values published in the antibiotic and cytotoxicity screens of Wong et al. (2023).
The whole screen tested about 39,000 compounds, of which about 3,300 (8.5%) were called active. For the sample, actives were picked, then their nearest neighbours and some compounds at random.

tested on: HepG2; assay: cytotoxicity call (relative viability < 0.9); conditions: 10 µM

Structure (SMILES)	cytotoxicity call
C[C@@H]1CN([C@H](C)CO)C(=O)Cc2cc(NS(C)(=O)=O)ccc2O[C@@H]1CN(C)C(=O)Nc1ccc(C(F)(F)F)cc1	inactive
Cc1ccc(S(=O)(=O)Nc2ccc3c(c2)C(=O)N([C@@H](C)CO)C[C@@H](C)[C@@H](CN(C)Cc2ccc(-c4ccccc4)cc2)O3)cc1	active
CC(=O)c1ccc2c(c1)N(CCCN(C)C)c1ccccc1S2.O=C(O)C=CC(=O)O	inactive
CO[C@@H](CN(C)C(=O)C1CCOCC1)[C@H](C)CN(C(=O)Nc1ccc(C(F)(F)F)cc1)[C@@H](C)CO	inactive
C[C@H]1[C@H]([Si](C)(C)F)[C@@H](CCO)O[C@]12C(=O)N(Cc1cccc(N3C(=O)COc4ccccc43)c1)c1ccccc12	inactive
C[C@@H]1CN([C@H](C)CO)C(=O)c2cc(NS(=O)(=O)c3ccc(F)cc3)ccc2O[C@@H]1CN(C)CC1CC1	inactive
C[C@@H]1CCCCO[C@@H](CN(C)C(=O)Nc2cccc3ccccc23)[C@H](C)CN([C@H](C)CO)C(=O)c2cc(NC(=O)C3CCCCC3)ccc2O1	active
CO[C@H]1CN(C)C(=O)c2ccc(NC(=O)c3ccccc3)cc2OC[C@H](C)N(C(=O)CN(C)C)C[C@@H]1C	inactive
Cc1ccc(S(=O)(=O)Nc2ccc3c(c2)C(=O)N([C@H](C)CO)C[C@@H](C)[C@H](CN(C)C(=O)Nc2ccc(F)cc2)OCCCC[C@H](C)O3)cc1	active
COc1ccc(S(=O)(=O)Nc2ccc3c(c2)C(=O)N([C@@H](C)CO)C[C@@H](C)[C@@H](CN(C)S(=O)(=O)c2cn(C)cn2)OCCCC[C@@H](C)O3)cc1	inactive
CC(C)NC(=O)N(C)C[C@@H]1Oc2c(NS(=O)(=O)c3cn(C)cn3)cccc2C(=O)N([C@H](C)CO)C[C@H]1C	inactive
COc1ccc(S(=O)(=O)Nc2ccc3c(c2)C(=O)N([C@H](C)CO)C[C@@H](C)[C@@H](CN(C)Cc2ccc(Oc4ccccc4)cc2)O3)cc1	inactive
COc1ccc(S(=O)(=O)N(C)C[C@@H]2Oc3c(NC(=O)c4ccncc4)cccc3C(=O)N([C@@H](C)CO)C[C@H]2C)cc1	inactive
COc1cccc(S(=O)(=O)N(C)C[C@H]2Oc3ncc(C#CCC(C)C)cc3C(=O)N([C@H](C)CO)C[C@@H]2C)c1	active
C[C@@H]1CN([C@H](C)CO)C(=O)Cc2cc(NC(=O)Nc3ccc(C(F)(F)F)cc3)ccc2O[C@H]1CN(C)C(=O)Nc1ccc(F)cc1	inactive
Cc1ccccc1S(=O)(=O)N1C[C@@H](O)COC[C@@H]2O[C@@H](CC(=O)N3CCOCC3)CC[C@H]21	inactive
C[C@@H]1CN([C@@H](C)CO)C(=O)c2cc(NC(=O)Nc3ccc4c(c3)OCO4)ccc2O[C@@H](C)CCCCO[C@@H]1CN(C)Cc1ccc(C(F)(F)F)cc1	inactive
O=C(N/N=C/[C@H](O)[C@@H](O)[C@@H](O)[C@H](O)C(=O)O)c1ccccc1O	active
COc1ccc(CN(C)C[C@H]2OCCCC[C@H](C)Oc3ccc(NC(=O)Cc4ccccc4)cc3C(=O)N([C@H](C)CO)C[C@H]2C)cc1	inactive
C[C@@H]1CN([C@@H](C)CO)C(=O)c2cccc(NS(=O)(=O)c3cn(C)cn3)c2O[C@H]1CN(C)CC1CC1	inactive
O=C1C=C(O)C(=O)c2ccccc21	inactive
C[C@@H]1CN([C@@H](C)CO)C(=O)c2cc(NC(=O)Cc3ccccc3)ccc2O[C@@H]1CN(C)C(=O)Nc1cccc2ccccc12	inactive

Structure (SMILES)	cytotoxicity call
CC(=O)Nc1ccccc1	inactive
C[C@@H]1CN([C@@H](C)CO)C(=O)c2c(c3ccccc3n2C)-c2ccccc2CO[C@H]1CN(C)C(=O)c1cc(Cl)cc(Cl)c1	inactive
Cn1nc(-c2ccccn2)nc2c(=O)n(C)c(=O)nc1-2	active
O=C(CCCCCCC(=O)Nc1ccccc1O)N/N=C/c1ccc(N(c2ccccc2)c2ccccc2)cc1	active
C[C@H](CO)N1C[C@H](C)[C@H](CN(C)C(=O)Nc2ccc3c(c2)OCO3)Oc2c(NC(=O)C3CCOCC3)cccc2C1=O	inactive
C[C@@H]1CN([C@@H](C)CO)S(=O)(=O)c2ccc(C#Cc3ccccc3F)cc2O[C@@H]1CN(C)CC1CCOCC1	inactive
Cn1c(CNc2ccccc2)cc(=O)n(C)c1=O	inactive
O=C(C[C@@H]1C=C[C@H](NS(=O)(=O)c2ccc(F)cc2)[C@@H](CO)O1)N1CCC(Cc2ccccc2)CC1	inactive
O=C(C[C@H]1CC[C@H]2[C@@H](COC[C@@H](O)CN2S(=O)(=O)c2cccc(F)c2)O1)NCCCN1CCOCC1	inactive
C[C@@H]1CCCCO[C@H](CN(C)CC2CCCCC2)[C@H](C)CN([C@H](C)CO)C(=O)c2cc(NS(=O)(=O)c3ccccc3)ccc2O1	inactive
Cc1noc(C)c1NC(=O)Nc1ccc2c(c1)CC(=O)N([C@@H](C)CO)C[C@H](C)[C@@H](CN(C)Cc1ccc(C(=O)Nc3ccccc3N)cc1)O2	inactive
Oc1cccc(O)c1	inactive
CCCC#Cc1ccc2c(c1)O[C@@H](CN(C)S(=O)(=O)c1cccc(F)c1)[C@H](C)CN([C@@H](C)CO)S2(=O)=O	inactive
C[C@@H]1CN([C@@H](C)CO)C(=O)c2cc(NC(=O)C3CC3)ccc2O[C@@H]1CN(C)C(=O)Nc1ccc2c(c1)OCO2	inactive
O=C(NCc1ccccc1)C1=C[C@H](c2ccc3c(c2)Cc2ccccc2-3)C[C@H](OCc2ccc(CO)cc2)O1	inactive
Cn1c(=O)c2cc(S(=O)(=O)N3CCOCC3)ccc2n(C)c1=O	inactive
COc1cccc(C#Cc2ccc([C@@H]3[C@H]4CN(S(=O)(=O)c5ccccc5C)CC(=O)N4[C@H]3CO)cc2)c1	inactive
C[C@@H]1CN([C@H](C)CO)C(=O)c2cc(NS(=O)(=O)c3ccccc3)ccc2O[C@@H](C)CCCCO[C@H]1CN(C)S(=O)(=O)c1ccc(Cl)cc1	active
C[C@H]1CN([C@@H](C)CO)C(=O)c2cccc(NC(=O)c3ccncc3)c2O[C@H]1CN(C)S(=O)(=O)c1ccccc1	inactive
[N-]=[N+]=NCc1ccccc1C[C@]1(C(=O)NCc2ccccc2)N=C(c2ccc(OCCCO)cc2)O[C@H]1c1ccccc1	active
CCS(=O)(=O)N1[C@H](CO)[C@H](c2ccccc2)C12CN(C(=O)CN(C)C)C2	inactive
O=c1cccn[nH]1	inactive

Structure (SMILES)	cytotoxicity call
C[C@H](CO)N1C[C@H](C)[C@@H](CN(C)CC2CCCCC2)OCCCC[C@H](C)Oc2ccc(NC(=O)Nc3ccc(F)cc3)cc2C1=O	active
Cc1noc(C)c1NC(=O)N(C)C[C@H]1Oc2c(NC(=O)Cn3cnnn3)cccc2C(=O)N([C@H](C)CO)C[C@@H]1C	inactive
C[C@H](CO)N1C[C@H](C)[C@H](CN(C)Cc2ccc(F)cc2)Oc2cc(C#CCN(C)C)ccc2S1(=O)=O	active
CC(C)CC#Cc1cnc2c(c1)C(=O)N([C@H](C)CO)C[C@@H](C)[C@@H](CN(C)C(=O)c1ccc3c(c1)OCO3)O2	inactive
C[C@H]1CCCCO[C@H](CN(C)C(=O)Nc2cccc3ccccc23)[C@@H](C)CN([C@@H](C)CO)C(=O)c2cc(NS(C)(=O)=O)ccc2O1	inactive
O=C(O)c1ccc2[nH]cnc2n1	inactive
COc1ccc([C@@H]([C@H](Cc2ccccc2)OC(C)=O)N2C[C@H]3[C@@H]([C@@H](O)c4ccccc4)ON(C)[C@H]3[C@@H]2Cc2ccccc2)cc1	active
Cc1noc(C)c1S(=O)(=O)N(C)C[C@H]1Oc2ccc(NC(=O)C3CCCCC3)cc2CC(=O)N([C@H](C)CO)C[C@H]1C	inactive
C[C@@H]1CN([C@@H](C)CO)C(=O)Cc2cc(NC(=O)CCC(F)(F)F)ccc2O[C@H]1CN(C)Cc1ccc(Cl)c(Cl)c1	active
C[C@H]1CN([C@@H](C)CO)C(=O)c2cc(C#CC(C)(C)O)cnc2O[C@@H]1CN(C)C(=O)CN(C)C	inactive
Cc1noc(C)c1NC(=O)N(C)C[C@H]1Oc2ccc(NC(=O)Cn3cnnn3)cc2CC(=O)N([C@H](C)CO)C[C@@H]1C	inactive
S=c1[nH]nc(C2CCCCC2)[nH]1	inactive
C=CC(=O)Nc1cccc(C)c1Nc1ncc2cc(-c3c(Cl)c(OC)cc(OC)c3Cl)ccc2n1	active
C[C@H]1CN([C@@H](C)CO)S(=O)(=O)c2ccc(C#Cc3ccccc3)cc2O[C@H]1CN(C)C(=O)CN(C)C	active
C[C@@H]1CCCCO[C@@H](CN(C)C(=O)C2CCCCC2)[C@H](C)CN([C@H](C)CO)C(=O)c2cc(NC(=O)Nc3cccc4ccccc34)ccc2O1	inactive
COc1ccccc1NC(=O)N(C)C[C@H]1Oc2ncc(C#CCN(C)C)cc2C(=O)N([C@H](C)CO)C[C@@H]1C	inactive
C[C@@H]1CN([C@H](C)CO)C(=O)c2cccc(NC(=O)Nc3ccccc3)c2O[C@H]1CN(C)Cc1ccc(C(=O)Nc2ccccc2N)cc1	inactive
COc1ccc(NC(=O)Nc2ccc3c(c2)C(=O)N([C@@H](C)CO)C[C@H](C)[C@H](CN(C)S(=O)(=O)c2cccs2)OCCCC[C@H](C)O3)cc1	inactive
CNC(=O)[C@H]1Cc2ccccc2N1C(=O)COC	inactive
COc1ccc(CN(C)C[C@@H]2OCCCC[C@@H](C)Oc3ccc(NC(=O)Nc4ccc(C(F)(F)F)cc4)cc3C(=O)N([C@H](C)CO)C[C@H]2C)cc1	active
C[C@H](CO)N1C[C@H](C)[C@H](CN(C)Cc2ccc(-c3ccccc3)cc2)Oc2c(NS(=O)(=O)c3ccc(Cl)cc3)cccc2C1=O	inactive
CC(C)NC(=O)[C@@H]1c2ccccc2C(=O)N(Cc2cc(F)cc(C(F)(F)F)c2)[C@H]1c1ccc(CO)cc1	inactive
